Compound activity: PubChem BioAssay, National Center for Advancing Translational Sciences (NCATS)
Hits are enriched below; roughly 18% of the tested compounds scored in any of these assays.
TDP1 inh: inhibitors of human tyrosyl-DNA phosphodiesterase TDP1; Q9NUW8; recombinant TDP1, AlphaScreen DNA substrate cleavage; Potency, µM (highest dose often 130 µM), inactives show at the top dose activity change, negative = inhibition, hits mostly inhibitors; actives 0.28% (n = 350,000); AID 485290; note: nearly all actives have a fitted effect of over 40% in size
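Signal: AlphaScreen proximity between streptavidin donor and anti-FITC acceptor beads on intact substrate. Reaction: Tdp1 1 nM, substrate 15 nM final, 5 min RT after 15 min compound preincubation.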
KAT2A inh: GCN5L2 (KAT2A) acetyltransferase inhibition; AID 504327; Potency, µM (highest dose often 58.9 µM), for the others: at the highest dose activity change, negative = inhibition, usual class: inhibitors; GCN5L2 HAT assay, ThioGlo1 CoA-SH fluorescence; actives 0.21% (n = 390,000)
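GCN5L2 (20 nM) in 50mM HEPES pH 7.5, 0.1mM EDTA, 0.01% Tween-20 preincubated 15 min with compounds at room temperature. Reaction started with H3(1-25) 75uM, acetyl-CoA 70uM, ThioGlo1 50uM; CoA-thiol fluorescence (Ex340/Em540) read at 0 and 20 min.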
TDP1 cell noCPT: qHTS for Inhibitors of human tyrosyl-DNA phosphodiesterase 1 (TDP1): qHTS in cells in absence of CPT | actives 15% (n = 420,000) | DT40 Tdp1-/- hTDP1 cells, no CPT, ATP luminescence, 48 h | Potency, µM (doses to about 46.2 µM), without a hit: at the highest dose activity change, negative = growth inhibition, usual class: inhibitors; note: nearly all actives have a fitted effect of over 55% in size
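Readout: luminescence from CellTiter-Glo after 30 min in the dark at RT. Cells: DT40 Tdp1-/- with stable hTDP1, 400/well. Exposure: compounds alone, ≥48 hr, 37 °C.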
VDR inhibitor: blocks the human vitamin D receptor. Potency, µM, for the others: max response, negative = inhibition, most hits filed as inhibitors. VDR-SRC2-3 peptide fluorescence polarization, 2 h. actives 0.93% (n = 400,000)
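Measured by FP: displacement of SRC2-3 coactivator peptide from VDR by library compounds, following a two-hour ambient incubation.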
DT40 TDP1 CPT: DT40-hTDP1 cell growth loss with CPT | chicken DT40 Tdp1-/-;hTDP1 cells + 20 nM CPT, ATP luminescence, 48 h | actives 12% (n = 420,000) | Potency, µM (doses to about 46.2 µM), for the others: top-dose activity change, negative = growth inhibition, actives largely listed as inhibitors; note: nearly all actives have a fitted effect of over 55% in size
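Chicken DT40 Tdp1-/- cells stably complemented with human TDP1 were seeded at 400 cells/well in medium containing 20 nM camptothecin, exposed to pin-transferred compounds, and grown at 37 °C for at least 48 hr. Viability was read as ATP luminescence.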
PLK1 PBD inh: inhibitors of human PLK1 polo-box domain binding | P53350 | Plk1 PBD binding of FITC phosphopeptide, fluorescence polarization | Potency, µM, for the others: max response, negative = inhibition, actives largely listed as inhibitors | actives 2.8% (n = 360,000) | AID 720504; note: series mostly up to about 57 µM; nearly all actives have a fitted effect of over 65% in size
Target sequence (P53350 whole entry, looked up, the tested form may be a part): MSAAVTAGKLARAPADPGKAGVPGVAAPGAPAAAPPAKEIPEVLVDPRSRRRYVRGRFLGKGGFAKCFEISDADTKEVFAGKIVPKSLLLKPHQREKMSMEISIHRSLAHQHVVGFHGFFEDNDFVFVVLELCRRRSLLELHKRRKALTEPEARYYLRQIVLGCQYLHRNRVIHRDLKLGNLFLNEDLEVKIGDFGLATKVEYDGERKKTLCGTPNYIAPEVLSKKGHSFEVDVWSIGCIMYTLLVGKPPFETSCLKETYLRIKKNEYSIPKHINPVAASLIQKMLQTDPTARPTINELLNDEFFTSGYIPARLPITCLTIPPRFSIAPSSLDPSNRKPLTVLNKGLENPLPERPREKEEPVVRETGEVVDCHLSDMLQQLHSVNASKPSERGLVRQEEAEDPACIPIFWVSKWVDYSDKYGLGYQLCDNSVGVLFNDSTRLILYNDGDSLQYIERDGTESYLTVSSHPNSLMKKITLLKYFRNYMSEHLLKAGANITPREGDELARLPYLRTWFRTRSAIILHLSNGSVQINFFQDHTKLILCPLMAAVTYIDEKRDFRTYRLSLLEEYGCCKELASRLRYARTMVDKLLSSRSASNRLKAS
Numbers without * were called inactive; u = inconclusive; x = no result shown; [ ] = another dose, or the depositor's remark. Calls come from the whole dose curve; as a rule, active = well fitted curve in the direction sought with a large enough effect; inconclusive = small, poorly fitted or top-dose-only effect, or another doubt; inactive = no such curve, though single readings can be large; an effect the other way counts as inactive or inconclusive. % is set by controls: 0 for no effect and ±100 for the full control effect; potency is the fitted concentration of half-maximal effect.

SMILES	TDP1 inh	KAT2A inh	TDP1 cell noCPT	VDR inhibitor	DT40 TDP1 CPT	PLK1 PBD inh
COc1cccc(-c2sc3ccc(OC)cc3c2C#CCCO)c1	-5%	-25%	u	-16%	26µM*	-12%
COc1cccc(/C=N/NC(=O)C(=O)N2CCCCCC2)c1O	1%	-8%	u	17%	u	1%
CCc1ccc(N2CC(C(=O)Nc3ccc(S(=O)(=O)NCC4CCCO4)cc3)CC2=O)cc1 (centres undefined)	-6%	-8%	u	-7%	-28%	-3%
O=c1c2sc3ccccc3c2n(Cc2cccc(Cl)c2)c(=O)n1Cc1ccco1	0%	-3%	23µM*	-17%	21µM*	x
CC(=O)c1ccc(OCCCN2CCCCC2)cc1	-3%	-7%	-2%	15%	-6%	-3%
Cn1c(SCCOc2ccccc2F)nc2ccccc2c1=O	-6%	-5%	16µM*	-7%	18µM*	-2%
CCN(CC)S(=O)(=O)c1ccc2oc(SCC3CN=C(c4ccc(OC)cc4)S3)nc2c1 (centres undefined)	-2%	-2%	16µM*	-27%	u	-23%
O=c1c(-c2cc(F)cc(F)c2)nc2cnc(N3CCNCC3)nc2n1Cc1cccs1	x	1%	21µM*	44%	u	x
Cc1ccc(-c2csc(NCCn3c(-c4ccncc4)nc4ccccc43)n2)cc1	x	3%	23µM*	6%	u	0%
Cc1c(C(=O)N2CCN(c3ccccc3F)CC2)sc2nc(-c3ccccc3)cn12	0%	-8%	u	4%	u	-6%
Cc1ccc(NC2=NC3(CCCCC3)N=C(N)N2)c(C)c1	4%	-1%	u	12%	23µM*	-5%
CCc1ccc(/C=N/NC(=S)NCCc2ccccc2)cc1	8%	-5%	16µM*	6%	u	-25%
CCCCNC(=O)C1(C)CCN1C(=O)c1ccc(C)c(F)c1 (centres undefined)	x	x	0%	x	-5%	4%
COc1cc(-c2ccc3cc(OC)c(OC)c(OC)c3c2)cc(OC)c1OC	x	x	u	x	21µM*	-4%
Cc1cccc(C(=O)Nc2nnc(-c3cccnc3)o2)c1	8%	-4%	u	-17%	u	-4%
Nc1c(C(=O)Nc2ccccc2)sc2nc(-c3ccco3)ccc12	1%	u	18µM*	2%	23µM*	-21%
COc1ccc(S(=O)(=O)N2CCOCC2)cc1C(=O)N(C)Cc1ccccc1F	-2%[56.1 µM]	-7%	-21%	-1%	-6%	-7%
NNC(=O)COc1ccc(-c2n[nH]c(C(F)(F)F)c2-c2ccc(Br)cc2)c(O)c1	3%	-9%	-17%	-14%	-4%	-2%
CN(C)/N=C/c1ccc(Sc2ccccc2[N+](=O)[O-])o1	11%	-12%	u	-18%	u	6µM*
Cc1csc2c(N3CCC(C(=O)O)CC3)ncnc12	-1%	-14%	-5%	4%	-5%	3%
Cc1ccc(F)cc1NC(=O)CSc1nc(-c2cccs2)cc(C(F)(F)F)n1	-2%	-10%	u	u	u	x
